APOBEC3A inh: inhibitors of human APOBEC3A DNA deaminase; recombinant A3A, FAM/TAMRA ssDNA deamination fluorescence; inhibition, % at 20 µM; AID 493011; actives 0.41% (n = 330,000);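 active means at least 40% inhibition at 20 µM here, with at most 30% in a related deaminase screen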;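 further: plate controls were A3A with DMSO for no effect and wells lacking A3A enzyme for full effect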
Target sequence (P31941 whole entry, looked up): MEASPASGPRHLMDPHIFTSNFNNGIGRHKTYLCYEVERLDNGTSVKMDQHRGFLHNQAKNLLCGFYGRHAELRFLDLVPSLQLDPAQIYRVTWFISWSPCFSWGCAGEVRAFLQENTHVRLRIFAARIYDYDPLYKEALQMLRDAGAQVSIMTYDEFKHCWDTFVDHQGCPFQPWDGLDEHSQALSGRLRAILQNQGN
NPR1 activator: GC-A (human) enzyme activation. HEK293 GC-A cells, cGMP TR-FRET, EC30 ANP; 0% at EC30 ANP, 100% saturating ANP. activation, % at 10 µM. actives 0.14% (n = 370,000); in the data active means activation above about 40%
A3G deaminase: APOBEC3G (human) deaminase inhibition | Q9HC16 | AID 493012 | actives 0.28% (n = 330,000) | recombinant A3G, ssDNA deamination FAM/TAMRA fluorescence | inhibition, % at 20 µM;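 active means inhibition of at least 40% at 20 µM, with no more than 30% in the related APOBEC3A deaminase screen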;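 further: plate controls were DMSO wells with A3G for no effect and wells lacking A3G enzyme for full effect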
FAS-TE inh: inhibitors of human fatty acid synthase thioesterase domain. P49327. recombinant FAS-TE, OMFH fluorogenic substrate, fluorescence endpoint. inhibition, % at 15 µM. actives 0.67% (n = 360,000). AID 602261;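 active means compounds whose normalised, plate-corrected inhibition of enzyme fluorescence in the single-dose primary screen is 50% or more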;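 further: 0% = DMSO with enzyme and 100% = substrate without enzyme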
GC-B act: GC-B (human) receptor activation; P20594; HEK293-GC-B cells, CNP EC30, cGMP TR-FRET; 0% at EC30 CNP, 100% saturating CNP; activation, % at 10 µM; actives 0.11% (n = 370,000);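 active means activation at 10 µM reaching about 35% in either raw or pattern-adjusted values, limit read from the data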
A3G conf: confirmation of human APOBEC3G DNA deaminase inhibitors. recombinant A3G ssDNA deaminase, UDG/FAM-TAMRA fluorescence. actives 72% (n = 890). inhibition, % at 20 µM. shares compounds with A3G deaminase. AID 493152;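 active means inhibition reaching a set limit in any replicate at 20 µM, the limit being 80% of the first screen's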
UDG ctr A3G: counter-screen for APOBEC3G inhibitors: E. coli UDG | shares compounds with A3G deaminase | UDG counterscreen, FAM/TAMRA oligo fluorescence | inhibition, % at 20 µM | 710 tested, under 10 active;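 active means compounds giving 40% or more inhibition at 20 µM in any one of the three replicates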;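 further: plate controls were DMSO wells with UDG and oligo for no effect and DMSO wells lacking both for full effect; inhibitors lower the FAM signal released by uracil excision and alkaline cleavage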
Target sequence (P12295 whole entry, looked up): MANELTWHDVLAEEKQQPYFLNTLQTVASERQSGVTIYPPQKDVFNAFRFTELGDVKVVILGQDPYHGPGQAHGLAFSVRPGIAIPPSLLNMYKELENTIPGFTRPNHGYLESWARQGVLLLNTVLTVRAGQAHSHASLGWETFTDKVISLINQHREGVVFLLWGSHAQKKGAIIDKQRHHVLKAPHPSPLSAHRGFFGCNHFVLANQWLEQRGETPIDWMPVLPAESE
Numbers without * were called inactive; x = no result shown. Shown are actives, neighbours in structure and some others; about 1.4% of the full set was active somewhere.

SMILES	APOBEC3A inh	NPR1 activator	A3G deaminase	FAS-TE inh	GC-B act	A3G conf	UDG ctr A3G
COc1cc(S(=O)(=O)Nc2cccc(C)c2)ccc1N=Cc1c(C)[nH]n(-c2ccccc2)c1=O	0.8	x	54.6*	x	x	-1.9	x
COC(=O)Cc1sc(-c2ccccn2)nc1-c1ccccc1	1.9	6.8	48.8*	9.0	-0.4	41.3*	1.9
O=C(CCCCCN1C(=O)C2C3C=CC(C3)C2C1=O)Nc1ccc2ncccc2c1 (stereo not drawn)	x	3.1	x	x	-3.1	x	x
COC(=O)[C@]12C[C@H](CC(=O)NCC3CCCCC3)C(=O)N(Cc3ccc4c(c3)OCO4)C1=C[C@H](C(C)C)O[C@@H]2C1CC1	x	-1.9	x	x	-9.1	x	x
CCOC(=O)[C@@]12CCCC3=C1N(CCC3)C(=O)[C@H]2CC(=O)N1CCCC1	x	0.8	x	x	4.7	x	x
Cc1cc(F)ccc1S(=O)(=O)Nc1ncnc2sc3c(c12)CCC3	-1.0	-1.2	51.1*	-0.5	2.0	-4.0	1.6
COc1ccc(N2C(=O)CC(Sc3n[nH]c(-c4ccccc4)n3)C2=O)cc1 (stereo not drawn)	-3.4	-3.7	52.8*	-3.7	-0.7	62.1*	-2.3
Cn1cccc1/C=N/n1c(-c2ccco2)n[nH]c1=S	-4.3	0.8	44.1*	-12.2	1.4	79.7*	-3.2
O=C(Nc1nc(-c2ccccc2)cs1)c1ccccc1NS(=O)(=O)c1ccc(F)cc1	4.6	12.3	-2.4	44.2	-2.6	x	x
COC(=O)C(C)Sc1n[nH]c(=S)s1 (stereo not drawn)	-3.1	2.0	83.9*	-2.9	8.1	84.3*	6.2
CCOc1cccc(/C=N\NC(=O)c2cnccn2)c1O	x	4.6	x	x	-3.4	x	x
O=C1N2Cc3ccccc3C2CS(=O)(=O)N1Cc1ccccc1 (stereo not drawn)	x	0.5	x	x	-1.6	x	x
O=S1OC(c2ccccc2)c2cc(Cl)ccc21 (stereo not drawn)	5.5	0.3	41.5*	6.9	1.3	4.0	x
Fc1ccc(-n2c(-c3ccco3)n[nH]c2=S)cc1	x	3.6	x	-5.5	0.2	x	x
COC(=O)[C@]12C[C@H](CC(=O)NCCCCc3ccccc3)C(=O)N(CCC3=CCCCC3)C1=C[C@H](COCc1ccccc1)O[C@@H]2C	x	-1.4	x	x	1.6	x	x
Cc1[nH]c(=S)c(C#N)c(C)c1CCC#N	-5.0	7.0	64.6*	-1.4	-4.0	90.2*	-4.8
CC(C)OC(=O)/C(C#N)=C/c1cn(Cc2ccccc2)c2ccccc12	-3.3	4.2	-10.2	24.0	-5.4	x	x
CCOc1ccc(N2C(=O)CC(Sc3n[nH]c(-c4ccccc4)n3)C2=O)cc1 (stereo not drawn)	-2.7	2.7	46.1*	-3.1	-1.1	46.5*	0.9
O=S(=O)(Nc1cc(Sc2ncn[nH]2)c(O)c2ccccc12)c1ccccc1	-2.0	9.2	60.9*	-13.7	5.5	89.2*	-0.8
Nn1c(COc2ccc(Cl)cc2)n[nH]c1=S	0.5	-0.3	53.4*	-10.6	-10.8	57.7*	2.7
Cn1c(=O)c2[nH]c(SCC(=O)N3CCN(c4cccc(C(F)(F)F)c4)CC3)nc2n(C)c1=O	x	-1.1	x	x	-0.5	x	x
CCSc1n[nH]c(=S)s1	-6.0	3.2	52.2*	-7.3	-2.2	59.2*	0.4
CC(C)N(C(C)C)S(=O)(=O)c1ccc(N2CCc3ccccc3C2)nc1	-2.6	12.6	-6.1	46.2	5.3	x	x
CCOC(=O)C(C(=O)NCc1ccc(C)cc1)c1ncc(C(F)(F)F)cc1Cl (stereo not drawn)	0.6	0.8	-4.0	38.7	-1.3	x	x
CCCCOCCCNC(=O)C[C@@H]1C[C@]2(C(=O)OCC)CCC3=C2N(CCC3)C1=O	x	2.2	x	x	4.2	x	x
O=C(COc1ccc(Cl)cc1)Nc1nc(-c2ccncc2)cs1	2.2	9.9	42.2*	1.7	-0.7	28.5	x
CN(C(=O)c1cccc(NC(=O)Cc2ccc(NC(=O)C3CCN(S(=O)(=O)c4cccc([N+](=O)[O-])c4)CC3)cc2)c1)C1CCC1	x	-1.9	x	2.1	0.2	x	x
CCCCCC1CC(CC(=O)Nc2ccc([N+](=O)[O-])cc2)OC1=O (stereo not drawn)	-1.4	2.0	-6.0	16.3	4.5	x	x
CCOc1ccc(N(CC(=O)Nc2ccc(C)c(C)c2)S(=O)(=O)c2c(C)[nH]c(=O)[nH]c2=O)cc1	1.3	1.5	-2.9	4.6	4.4	x	x

From PubChem
